From PubChem BioAssay (NCATS) come the findings set out here.

The structures appear in SMILES notation. Results filed as inconclusive are left out. A call without a number means that no potency is given here. The source made the active and inactive calls. Calls come from the whole dose curve; as a rule, active = well fitted cell-killing curve with a large enough effect; inconclusive = small, poorly fitted or top-dose-only effect, or effect the other way; inactive = no such curve, though single readings can be large or run the other way. Starred links: 1 amine or outer side, 2 acyl side, 3 side chain; linkers in the order of their positions; H or OH if unused. Positions of bridges follow the written chain, without caps; N, C: chain ends. Non-standard residues stand in square brackets, D forms with d. Residues, ends and D or L forms follow the SMILES beside them. Chains are numbered I, II in the order given. *: point of attachment. Actinocin(9to1) = Cc1c2oc3c(C)ccc(C(=O)[*:1])c3nc-2c(C(=O)[*:2])c(N)c1=O; NMeV = CN[CH](C(=O)O)C(C)C; Nva = CCC[C@H](N)C(=O)O; Cbz = O=C(OCc1ccccc1)*; Sar = CNCC(=O)O
Potency is the fitted concentration of half-maximal effect.

The test is described as follows: qHTS of pediatric cancer cell lines to identify multiple opportunities for drug repurposing: Confirmatory screen for Rh30 cells (AID 1347126). Note: nearly all actives have a fitted effect of over 55% in size. As to conditions: Rh30 rhabdomyosarcoma cell viability; series mostly up to 45.9 µM. The source says: Drug repurposing or repositioning has been offered as a strategy for drug development in oncology programs. This approach has special potential for childhood cancers and other rare or orphan diseases, where the expected return on new drug development has been a disincentive to pharmaceuticals.
In this project we exploit the poly-pharmacology of drugs to discover new indications via phenotypic screening of a panel of 19 well-characterized cell lines derived from solid tumors seen in children and adolescents. The goal is to identify approved drugs with previously unrecognized anticancer properties that has the potential to reveal new mechanisms and biological processes involved in carcinogenesis or drug resistance. We employed a titration-based paradigm (quantitative high-throughput screening or qHTS), where all compounds were tested at multiple concentrations for their effect on cell viability. Concentration-response curves (CRCs) were derived directly from the primary screen, and both potency and efficacy values were used to identify compounds with robust bioactivity profiles. We screened the NIH Chemical Genomics Center (NCGC) Pharmaceutical Collection (NPC) and Mechanism Interrogation Plate (MIPE) small molecule collections of approved and investigational compounds against these cell lines; and measured metabolically active cells after 48 hours of compound treatment as a proxy for cell viability.
Assay Submitter: Nathalia J. Martinez, National Center for Advancing Translational Sciences, National Institutes of Health, Rockville, MD, USA; email: natalia.martinez@nih.gov
[1] Shen, M et al. Quantitative high-throughput phenotypic screening of pediatric cancer cell lines identifies multiple opportunities for drug repurposing. Oncotarget 2017 Dec 19;9(4):4758-4772. PMID 29435139.
The cells were obtained from University of North Carolina (UNC), Pediatric Preclinical Testing Program (PPT), and Coriell Institute (CI).
qHTS cell viability assay:
Cells were assayed in growth media at a density of 500-1,000 cells/well. Five microliters of cells were dispensed into 1,536-well, white, solid-bottom, TC-treated plates (Greiner Bio One) using a multidrop dispenser and incubated at 37 degrees C, 5% CO2, under a humidified atmosphere for 5 hours. Twenty-three nanoliters of compounds and controls (neutral control DMSO or positive control bortezomib at final concentration of 2.3 µM) were subsequently transferred by Kalypsys pintool. For primary screens, the MIPE collection was tested at 11-point dilutions (final concentrations range from 0.78 nM to 46 µM) and the NPC collection at 8-point dilutions (final concentrations range from 0.59 nM to 46 µM). Compounds tested in follow-up screens were assayed at 11-point dilutions. Cells were incubated for 48 hours, followed by addition of 3 µL of CellTiter-Glo (Promega). After a 15 min incubation at room temperature, samples were analyzed for luminescence intensity using a ViewLux High-throughput CCD imager equipped with clear filters.
Background: In qHTS, concentration-response curves come from the screen itself.
As for `CC(=O)[C@]1(O)Cc2c(O)c3c(c(O)c2[C@@H](O[C@H]2C[C@H](N)[C@@H](O)[C@H](C)O2)C1)C(=O)c1ccccc1C3=O`, the Potency result is “inactive”.
As for `CC(C)(N)c1ccc(-c2nc3ccccc3nc2-c2ccccc2)cc1`, the entry is “inactive”; as for `COC1=C2C[C@@H](C)C[C@H](OC)[C@@H](O)[C@@H](C)C=C(C)[C@H](OC(N)=O)[C@@H](OC)C=CC=C(C)C(=O)NC(=CC1=O)C2=O`, 1310 nM (active); as for `COc1ccc2c(c1OC)C(=O)OC2[C@H]1c2c(cc3c(c2OC)OCO3)CCN1C` (stereo not given in full), “inactive”.
As for `C[C@@]12C(=O)OC(=O)[C@@]1(C)C1CCC2O1`, the figure is 3290 nM (active); as for `COc1ccc(C[C@@H](C)[C@@H](C)Cc2ccc(OC)c(OC)c2)cc1OC`, “inactive”.
As for `O=C(NC1CC1)c1cccc(-c2ccc3c(NC(=O)C4CC4)n[nH]c3c2)c1`, the entry is “inactive”; as for `Cc1cnc(Nc2ccc(CN3CCOCC3)cc2)nc1Nc1cccc(S(=O)(=O)NC(C)(C)C)c1`, “inactive”; as for `COc1ccc(S(=O)(=O)Nc2cccnc2Nc2ccc(O)cc2)cc1`, “inactive”.
For the compound `C#CCC(Cc1cnc2nc(N)nc(N)c2n1)c1ccc(C(=O)N[C@@H](CCC(=O)O)C(=O)O)cc1` (stereo not given in full), the Potency result is “inactive”.
As for `COc1cc2ncnc(Nc3cccc(Br)c3)c2cc1OC`, the figure is 9270 nM (active); as for `CC(C=CC(=O)NO)=C[C@@H](C)C(=O)c1ccc(N(C)C)cc1`, “inactive”; as for `COc1cc([C@@H]2c3cc4c(cc3[C@H](O)[C@H]3COC(=O)[C@@H]23)OCO4)cc(OC)c1OC`, “inactive”.
As for `O=C(O)c1ccc(Nc2ncc3c(n2)-c2ccc(Cl)cc2C(c2c(F)cccc2F)=NC3)cc1`, the entry is “inactive”.
As for `Oc1cc(-c2nc(-c3ccccc3)[nH]c2-c2ccncc2)ccc1Cl`, the figure is 1310 nM (active); as for `CCN(CC)Cc1ccc2cc(COC(=O)Nc3ccc(C(=O)NO)cc3)ccc2c1`, “inactive”.
Turning to `Nc1nc2c(c(=O)[nH]1)N(C=O)[C@H](CNc1ccc(C(=O)N[C@@H](CCC(=O)O)C(=O)O)cc1)CN2`, the Potency result is “inactive”.
As for `O=S(=O)(O)CCSSCCS(=O)(=O)O`, the entry is “inactive”; as for `O=C1NC(=O)C(=Cc2ccc3nccc(-c4ccncc4)c3c2)S1`, 6570 nM (active).
For `COc1cccc2c1C(=O)c1c(O)c3c(c(O)c1C2=O)C[C@@](O)(C(C)=O)C[C@H]3O[C@H]1C[C@H](N)[C@H](O)[C@H](C)O1`, the Potency entry was “inactive”.
As for `CC(C(C)N1CC(=O)NC(=O)C1)N1CC(=O)NC(=O)C1` (stereo not given), the entry is “inactive”; as for `CC(=O)N1CCN(c2ccc(OCc3nn(C)c(C)c3-c3cccc4c(CCCOc5cccc6ccccc56)c(C(=O)O)n(Cc5cccnc5)c34)cc2)CC1`, “inactive”; as for `CNC(=O)Nc1ccc(-c2nc(N3CC4CCC(C3)O4)c3cnn(C4CCC5(CC4)OCCO5)c3n2)cc1`, 329 nM (active).
As for `COC(=O)C=CC(=O)OC`, the figure is 4140 nM (active); as for `Oc1ccc(-c2ccc(-c3cc(Nc4cccc(CNC5CC5)c4)n[nH]3)cc2)c(O)c1`, 5220 nM (active).
As for `N#CNC(=NCCCCCCOc1ccc(Cl)cc1)Nc1ccncc1`, the figure is 18.5 nM (active); as for `C[N+](C)([O-])CCNc1ccc(NCC[N+](C)(C)[O-])c2c1C(=O)c1c(O)ccc(O)c1C2=O`, “inactive”; as for `COc1ccc(C=Cc2cc(OC)c(OC)c(OC)c2)cc1NC(=O)[C@H](N)CO`, 928 nM (active).
Regarding `FC(F)c1nc2ccccc2n1-c1nc(N2CCOCC2)nc(N2CCOCC2)n1`, the Potency is 1650 nM (active).
As for `CC(C)(O)Cn1c(NC(=O)c2ccc(-c3cn[nH]c3)s2)nc2cc(CN3CCOCC3)ccc21`, the figure is 657 nM (active); as for `CCC[C@@H](C=O)NC(=O)[C@H](CC(C)C)NC(=O)[C@H](CC(C)C)NC(=O)OCc1ccccc1` (Cbz-Leu-Leu-[Nva]-aldehyde), 4140 nM (active).
As for `CC(=O)O[C@H]1C[C@@H]2CC[C@H]3[C@H]4C[C@H]([N+]5(C)CCCCC5)[C@@H](OC(C)=O)[C@@]4(C)CC[C@@H]3[C@@]2(C)C[C@H]1N1CCCCC1`, the figure is 8270 nM (active).
As for `CC1(C)O[C@@H]2C[C@H]3[C@@H]4CCC5=CC(=O)C=C[C@]5(C)[C@@H]4[C@@H](O)C[C@]3(C)[C@]2(C(=O)CO)O1`, the entry is “inactive”; as for `COC[C@H](NC(=O)c1cnc(C)s1)C(=O)N[C@@H](COC)C(=O)N[C@@H](Cc1ccccc1)C(=O)[C@@]1(C)CO1`, 737 nM (active).
On to `COc1ccc(C(C)=O)c(O)c1`, for which the Potency result was “inactive”.
As for `COc1cccc2c1C(=O)c1c(O)c3c(c(O)c1C2=O)C[C@@](O)(C(=O)CO)C[C@H]3O[C@H]1C[C@H](N)[C@H](O)[C@H](C)O1`, the figure is 1170 nM (active); as for `CN(CC(=O)N(Cc1ccc(C2CCCCC2)cc1)c1ccc(C(=O)O)c(O)c1)S(=O)(=O)c1c(F)c(F)c(F)c(F)c1F`, “inactive”.
As for `Cc1c2oc3c(C)ccc(C(=O)NC4C(=O)NC(C(C)C)C(=O)N5CCCC5C(=O)N(C)CC(=O)N(C)C(C(C)C)C(=O)OC4C)c3nc-2c(C(=O)NC2C(=O)NC(C(C)C)C(=O)N3CCCC3C(=O)N(C)CC(=O)N(C)C(C(C)C)C(=O)OC2C)c(N)c1=O` (stereo not given) (I: TVP[Sar][NMeV] / II: TVP[Sar][NMeV]; ester I:1-I:C, II:1-II:C; linker I:N-II:N via Actinocin(9to1); configuration not given here), the entry is “inactive”; as for `Cn1cc(-c2cnn3c(N)c(Br)c([C@H]4CCCNC4)nc23)cn1`, 3690 nM (active); as for `CNC(=O)c1ccc(Nc2cc(Nc3ccccc3S(=O)(=O)C(C)C)c3cc[nH]c3n2)nc1`, 4140 nM (active).
